Test results taken from PubChem BioAssay (NCI).
The panel holds about 79,000 compounds, 15% with a hit somewhere; the sample as a whole holds those more often. The source made the active and inactive calls. No stated cut-off is given here; in the data, active means growth inhibition above about 70%; inactive means the rest.

Legend:
[1] = NCI Yeast Anticancer Drug Screen. Data for the rad52 strain (AID 147);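 further: 0% = growth of vehicle-treated control cultures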; conditions: S. cerevisiae rad52 mutant growth inhibition, active compounds read high
In short: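 Growth of repair-deficient yeast cells was compared between compound-treated and vehicle-treated cultures to give percent inhibition.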

[2] = NCI Yeast Anticancer Drug Screen. Data for the wt1 strain (AID 149);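 further: 0% = growth of vehicle-treated wt1 cultures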; conditions: S. cerevisiae wt1 strain (SPY 50644) growth inhibition, active compounds read high
In short: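 Measured: growth of wt1 yeast under compound versus vehicle treatment, reported as inhibition.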

[3] = NCI Yeast Anticancer Drug Screen. Data for the rad50EPP+ strain (AID 151);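 further: 0% = growth of vehicle-treated control cultures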; conditions: S. cerevisiae rad50 mutant strain, active compounds read high
In short: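 Measured: growth inhibition of rad50EPP+ yeast. Reference: vehicle-treated controls. Screen uses strains with defined genetic alterations in DNA damage repair or cell cycle control.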

[4] = NCI Yeast Anticancer Drug Screen. Data for the mgt1 strain (AID 153); conditions: S. cerevisiae mgt1 mutant growth inhibition, active compounds read high
In short: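 Compounds were applied to mgt1 mutant yeast, and growth was then compared against vehicle-treated control cultures to give percent inhibition.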

[5] = NCI Yeast Anticancer Drug Screen. Data for the rad50 strain (AID 155);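 further: 0% = growth of vehicle-only cultures of the same strain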; conditions: S. cerevisiae rad50 strain growth inhibition, active compounds read high
In short: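 Growth of the mutant yeast was measured after compound exposure and referenced to vehicle-treated cultures.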

[6] = NCI Yeast Anticancer Drug Screen. Data for the mec2-1 strain (AID 157); conditions: S. cerevisiae mec2-1 strain, active compounds read high
In short: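 Compounds were applied to mec2-1 yeast cells. Their growth was then compared with that of vehicle-treated cultures to give growth inhibition.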

[7] = NCI Yeast Anticancer Drug Screen. Data for the rad14 strain (AID 159);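 further: 0% = growth of vehicle-treated control cultures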; conditions: S. cerevisiae rad14 strain growth inhibition, active compounds read high
In short: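 Here, inhibition of yeast growth was measured after compound exposure, using a strain with a genetic defect in DNA damage repair and vehicle-treated cultures as the reference.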

[8] = NCI Yeast Anticancer Drug Screen. Data for the sgs1 mgt1 strain (AID 161);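 further: 0% = growth of cultures given vehicle only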; conditions: S. cerevisiae sgs1 mgt1 strain, active compounds read high
In short: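 Compounds are added to genetically altered yeast, and growth is compared with cultures given vehicle alone to give percent inhibition.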

[9] = NCI Yeast Anticancer Drug Screen. Data for the CLN2oe strain (AID 163);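 further: 0% = growth of vehicle-only control cultures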; conditions: S. cerevisiae CLN2oe strain, active compounds read high
In short: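 Cells of an engineered yeast line with disturbed cell-cycle regulation are treated with compound. Inhibition of growth is then calculated relative to the vehicle-treated reference.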

[10] = NCI Yeast Anticancer Drug Screen. Data for the cln2 rad14 strain (AID 165);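 further: 0% = growth equal to vehicle treated cultures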; conditions: S. cerevisiae cln2 rad14 strain, active compounds read high
In short: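 Strain: cln2 rad14 yeast, altered in cell cycle control and DNA damage repair. Read-out: growth inhibition vs vehicle.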

[11] = NCI Yeast Anticancer Drug Screen. Data for the bub3 strain (AID 167); conditions: S. cerevisiae bub3 mutant strain, active compounds read high
In short: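 Whole-cell yeast assay. The mutant strain was incubated with compounds, and growth inhibition was determined by comparison with vehicle-treated cells.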

[12] = NCI Yeast Anticancer Drug Screen. Data for the mlh1 strain (AID 171);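 further: 0% = growth of vehicle-treated control cultures of the same strain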; conditions: S. cerevisiae mlh1 strain growth inhibition, active compounds read high
In short: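 Test agents were incubated with yeast bearing a defined DNA damage repair or cell cycle control alteration; values are growth inhibition normalised to vehicle-treated cultures.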

[13] = NCI Yeast Anticancer Drug Screen. Data for the sgs1 strain (AID 173);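 further: 0% = growth of vehicle-only control cultures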; conditions: S. cerevisiae sgs1 mutant, active compounds read high
In short: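 Strain with an altered DNA repair or cell cycle pathway exposed to compound. Growth then measured. Value = inhibition versus vehicle control.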

[14] = NCI Yeast Anticancer Drug Screen. Data for the mlh1 rad18 strain (AID 175); conditions: S. cerevisiae mlh1 rad18 strain growth inhibition, active compounds read high
In short: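 A repair-deficient yeast strain is exposed to test compound, and growth is scored relative to vehicle-treated controls.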

[15] = NCI Yeast Anticancer Drug Screen. Data for the rad18 strain (AID 177); conditions: S. cerevisiae rad18 mutant growth inhibition, active compounds read high
In short: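 DNA-repair-defective yeast; compound treatment; growth inhibition scored against vehicle.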

[16] = at 5.0 µM (retest, dose inferred, filed as 0.5)
[17] = at 50.0 µM (retest, dose inferred, filed as 5.0)

Measured: growth inhibition

CCC(=O)c1cccc2ccccc12
active: [3]; at 100.0 µM 86%
inactive: [1]; at 1.2 µM 1% | [1]; at 3.7 µM 2% | [1]; at 11.0 µM 1% | [1]; at 33.0 µM 2% | [1]; at 100.0 µM -1% | [2]; at 1.2 µM 0% | [2]; at 3.7 µM 1% | [2]; at 11.0 µM 3% | [2]; at 33.0 µM 0% | [2]; at 100.0 µM -4% | [3]; at 1.2 µM 6% | [3]; at 3.7 µM 11% | [3]; at 11.0 µM 27% | [3]; at 33.0 µM 48% | [4]; at 1.2 µM 1% | [4]; at 3.7 µM -1% | [4]; at 11.0 µM 0% | [4]; at 33.0 µM 15% | [4]; at 100.0 µM 3% | [5]; at 1.2 µM 0% | [5]; at 3.7 µM -1% | [5]; [16] -14% | [5]; at 11.0 µM 1% | [5]; at 33.0 µM 0% | [5]; [17] 2% | [5]; at 50.0 µM 14.7% | [5]; at 100.0 µM -3% | [6]; at 1.2 µM -2% | [6]; at 3.7 µM 0% | [6]; [16] 5% | [6]; at 11.0 µM -2% | [6]; at 33.0 µM -1% | [6]; [17] 4% | [6]; at 50.0 µM 19.2% | [6]; at 100.0 µM -1% | [7]; at 1.2 µM -1% | [7]; at 3.7 µM -2% | [7]; at 11.0 µM -1% | [7]; at 33.0 µM -1% | [7]; at 100.0 µM 4% | [8]; [16] -4% | [8]; [17] 52% | [8]; at 50.0 µM 20% | [9]; at 1.2 µM -7% | [9]; at 3.7 µM 2% | [9]; at 11.0 µM -6% | [9]; at 33.0 µM -13% | [9]; at 100.0 µM -11% | [10]; [16] 12% | [10]; [17] 18% | [10]; at 50.0 µM 46.5% | [11]; at 1.2 µM -6% | [11]; at 3.7 µM -6% | [11]; [16] 11% | [11]; at 11.0 µM -6% | [11]; at 33.0 µM -8% | [11]; [17] 23% | [11]; at 50.0 µM -4.8% | [11]; at 100.0 µM 4% | [12]; at 1.2 µM 3% | [12]; at 3.7 µM 2% | [12]; at 11.0 µM 2% | [12]; at 33.0 µM 1% | [12]; at 100.0 µM 4% | [13]; at 1.2 µM 1% | [13]; at 3.7 µM 3% | [13]; at 11.0 µM 4% | [13]; at 33.0 µM 3% | [13]; at 100.0 µM 14% | [14]; [16] 7% | [14]; [17] 28% | [14]; at 50.0 µM -14.7% | [15]; at 1.2 µM 1% | [15]; at 3.7 µM -1% | [15]; at 11.0 µM -14% | [15]; at 33.0 µM 0% | [15]; at 100.0 µM -2%

NC(=O)NN=C(CS)CS
active: [1]; at 100.0 µM 88% | [5]; at 100.0 µM 89% | [7]; at 100.0 µM 97% | [8]; at 50.0 µM 75% | [14]; at 50.0 µM 84.8% | [15]; at 100.0 µM 95%
inactive: [1]; at 1.2 µM -1% | [1]; at 3.7 µM 4% | [1]; at 11.0 µM 19% | [1]; at 33.0 µM 50% | [2]; at 1.2 µM -1% | [2]; at 3.7 µM -2% | [2]; at 11.0 µM -1% | [2]; at 33.0 µM 17% | [2]; at 100.0 µM 33% | [3]; at 1.2 µM -2% | [3]; at 3.7 µM -1% | [3]; at 11.0 µM -5% | [3]; at 33.0 µM 6% | [3]; at 100.0 µM 29% | [4]; at 1.2 µM -1% | [4]; at 3.7 µM 0% | [4]; at 11.0 µM 2% | [4]; at 33.0 µM 12% | [4]; at 100.0 µM 66% | [5]; at 1.2 µM 1% | [5]; at 3.7 µM 30% | [5]; [16] 4% | [5]; at 11.0 µM 31% | [5]; at 33.0 µM 44% | [5]; [17] 57% | [5]; at 50.0 µM 63.8% | [6]; at 1.2 µM 0% | [6]; at 3.7 µM 0% | [6]; [16] 1% | [6]; at 11.0 µM 6% | [6]; at 33.0 µM 24% | [6]; [17] 28% | [6]; at 50.0 µM 48.5% | [6]; at 100.0 µM 60% | [7]; at 1.2 µM -2% | [7]; at 3.7 µM 0% | [7]; at 11.0 µM 6% | [7]; at 33.0 µM 30% | [8]; [16] 2% | [8]; [17] 32% | [9]; at 1.2 µM -9% | [9]; at 3.7 µM -11% | [9]; at 11.0 µM -10% | [9]; at 33.0 µM 0% | [9]; at 100.0 µM 11% | [10]; [16] -22% | [10]; [17] 9% | [10]; at 50.0 µM -11.9% | [11]; at 1.2 µM 0% | [11]; at 3.7 µM -7% | [11]; [16] -3% | [11]; at 11.0 µM 3% | [11]; at 33.0 µM 14% | [11]; [17] 15% | [11]; at 50.0 µM 27.4% | [11]; at 100.0 µM 56% | [12]; at 1.2 µM 0% | [12]; at 3.7 µM -1% | [12]; at 11.0 µM 3% | [12]; at 33.0 µM 14% | [12]; at 100.0 µM 60% | [14]; [16] 5% | [14]; [17] 47% | [15]; at 1.2 µM -1% | [15]; at 3.7 µM 6% | [15]; at 11.0 µM 19% | [15]; at 33.0 µM 61%
